The source of these data is PubChem BioAssay.

A short description of assay [1]: resazurin metabolic signal in HepG2 cells – cell-based, resazurin fluorescence, 24 h, PK04 Diversity Set, profiling panel (AID 1172). Further: test concentration not given here. The note with it: HepG2 viability, higher = more signal. (Resazurin is reduced to fluorescent resorufin, in cell work by metabolically active cells.)
A short description of assay [2]: budding yeast growth changes without added modifier – OD600, strain BY4716, 24 h, basal condition, primary screen (AID 1173). The note with it: S. cerevisiae BY4716 growth, OD600, 24 h; higher = more signal, called active from +8 up or from −8 down.
Assay [3] can be described thus: viability profiling in MM1S myeloma cells – cell-based, resazurin fluorescence, basal, 24 h, PK04 Diversity Set, profiling panel (AID 1174).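 Further: MM1S multiple myeloma cell line; test concentration not given here.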 The settings on record: higher = more signal, called active from +8 up or from −8 down.
In assay [4] the target is Dihydroorotate dehydrogenase (quinone), mitochondrial (Plasmodium falciparum (isolate 3D7)) (UniProt Q08210). As to the kind of experiment: inhibition of P. falciparum DHODH – biochemical, C-terminal His tag, absorbance 600 nm, primary screen (AID 1175).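 Further: recombinant parasite enzyme with a five histidine tag at its C terminus; test concentration not given here.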 The settings on record: PfDHODH enzyme, DCIP absorbance 600 nm; higher = more signal, called active from +8 up or from −8 down.

Assay [5] in a line: inhibition of PAO1 biofilm formation – strain PAO1, LB-PBS medium, absorbance 600 nm, primary screen (AID 1176). Further: test concentration not given here. The note with it: P. aeruginosa PAO1 growth/biofilm, A600, 12 h; higher = more signal.
Assay [6] can be described thus: growth modulation of vineyard yeast isolate – strain RM11-1a, OD600, basal, 24 h, primary screen (AID 1177).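 Further: cultures grown under basal conditions with no added stressor; test concentration not given here.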 The settings on record: S. cerevisiae RM11-1a growth, OD600, 24 h; higher = more signal, called active from +8 up or from −8 down.
The nature of assay [7]: growth of efflux-deficient E. coli DRC39 – strain DRC39, OD650, 24 h, E. coli filamentation inducers, primary screen (AID 1178).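 Further: growth measured as culture turbidity by optical density at 650 nm; test concentration not given here.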 The note with it: E. coli DRC39 acrAB, higher = more signal, called active from +8 up or from −8 down.
Assay [8] is described as follows: growth of efflux-deficient E. coli DRC39 – strain DRC39, OD650, 48 h, E. coli filamentation inducers, primary screen (AID 1179).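 Further: screen aims at cell division blockers that make cells filament.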 The note with it: E. coli DRC39 delta-acrAB growth, higher = more signal, called active from +8 up or from −8 down.
Assay [9] can be described thus: viability profiling in RPMI8226 myeloma cells – cell-based, resazurin fluorescence, basal, 24 h, PK04 Diversity Set, profiling panel (AID 1180).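 Further: RPMI8826 multiple myeloma cell line at 5000 cells per well; test concentration not given here.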 The note with it: higher = more signal.
Assay [10] addresses E3 ubiquitin-protein ligase XIAP (Homo sapiens) (UniProt P98170). As to the kind of experiment: small molecules binding XIAP protein – biophysical, small-molecule microarray, fluorescence 635 nm, primary screen (AID 1181).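 Further: score merges 667 nm emission and signal to noise over triplicate slides.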 The settings on record: higher = more signal.

Active and inactive are the calls of the source. Unless noted, how the calls were made is not given here.

Chain of Dihydroorotate dehydrogenase (quinone), mitochondrial (Plasmodium falciparum (isolate 3D7)) (Q08210 whole entry, looked up): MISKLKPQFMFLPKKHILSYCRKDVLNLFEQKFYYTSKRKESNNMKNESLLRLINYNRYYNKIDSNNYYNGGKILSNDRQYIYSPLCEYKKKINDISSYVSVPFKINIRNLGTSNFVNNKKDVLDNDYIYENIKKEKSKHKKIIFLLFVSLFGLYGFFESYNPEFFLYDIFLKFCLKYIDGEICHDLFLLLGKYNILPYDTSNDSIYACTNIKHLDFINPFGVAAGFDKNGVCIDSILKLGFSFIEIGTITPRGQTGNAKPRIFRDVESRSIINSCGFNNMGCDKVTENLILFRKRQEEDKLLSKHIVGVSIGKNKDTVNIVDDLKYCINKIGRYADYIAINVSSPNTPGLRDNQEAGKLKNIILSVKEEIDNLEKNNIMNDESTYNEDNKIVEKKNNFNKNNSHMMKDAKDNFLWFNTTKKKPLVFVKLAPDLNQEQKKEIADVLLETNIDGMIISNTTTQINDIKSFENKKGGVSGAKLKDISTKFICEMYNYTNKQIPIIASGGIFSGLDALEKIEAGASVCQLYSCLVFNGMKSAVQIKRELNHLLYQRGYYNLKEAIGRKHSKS
Chain of E3 ubiquitin-protein ligase XIAP (Homo sapiens) (P98170 whole entry, looked up): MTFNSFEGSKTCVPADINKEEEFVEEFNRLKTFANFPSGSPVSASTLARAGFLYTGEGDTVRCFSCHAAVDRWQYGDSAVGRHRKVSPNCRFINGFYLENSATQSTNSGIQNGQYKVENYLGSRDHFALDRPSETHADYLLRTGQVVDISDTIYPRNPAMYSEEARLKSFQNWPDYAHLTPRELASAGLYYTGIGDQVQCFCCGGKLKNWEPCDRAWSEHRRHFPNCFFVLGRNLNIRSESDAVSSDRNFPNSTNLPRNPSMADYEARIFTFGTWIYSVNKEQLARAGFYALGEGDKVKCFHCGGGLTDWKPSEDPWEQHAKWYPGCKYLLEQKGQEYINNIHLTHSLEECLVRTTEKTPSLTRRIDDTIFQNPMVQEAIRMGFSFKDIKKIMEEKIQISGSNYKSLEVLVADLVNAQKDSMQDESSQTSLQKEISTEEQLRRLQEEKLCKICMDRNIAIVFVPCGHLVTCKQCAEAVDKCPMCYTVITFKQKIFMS

`CC(C)(C)OC(=O)CC[C@@]1(C(=O)NCC(O)CO)N=C(c2ccc(OCCCO)cc2)O[C@@H]1c1ccccc1` (stereo not given in full): the z-score in assay [1] is 0.38; in [2], -0.205 (inactive); in [3], -0.542 (inactive); in [5], 0.671 (inactive); in assay [6] it was 0.0191 (inactive); in assay [7], -0.529 (inactive). For the same molecule, the z-score in assay [8] was 0.108 (inactive); in assay [9], -0.397. Further, the composite z-score in assay [4] was -0.73 (inactive); in [10] it was 0.0785.

Consider `COc1ccc([Si](C)(C)[C@H]2[C@H](CCO)O[C@@]3(C(=O)N(Cc4cccc(N5C(=O)c6cccc7cccc5c67)c4)c4ccccc43)[C@@H]2C)cc1`, for which the z-score was -2.42 in assay [1]; 1.18 (inactive) in [2]; -4.22 (inactive) in [3]; 1.51 (inactive) in assay [5]; 4.72 (inactive) in assay [6]; 0.0827 (inactive) in [7]. Further, the z-score in assay [8] was -0.511 (inactive); in assay [9], -4.88. Moreover, the composite z-score in assay [4] is 0.763 (inactive); in assay [10] it was 0.224.

`O=C(CS)NCCCCCNC(=O)[C@H]1C[C@H]2C(=O)N[C@@H](Cc3ccccc3)C(=O)N2[C@H]1c1cccc(OCCO)c1`: the z-score in [1] was 0.219; in assay [2] it was -0.525 (inactive); in assay [3], 0.782 (inactive); in [5], 0.932 (inactive); in assay [6], -0.572 (inactive); in assay [7] it was 1.94 (inactive). The z-score in assay [8] was 1.68 (inactive); in assay [9], 0.889. In addition, the figures for the composite z-score in [4] and in assay [10] were 0.761 (inactive) and 0.0585, respectively.

Turning to `[N-]=[N+]=Nc1ccccc1[C@@H]1OC(c2ccc(OCCCO)cc2)=N[C@]1(CCS(=O)(=O)c1ccccc1)C(=O)N1CCCCC1`, the z-score is -0.644 in [1]; 1.69 (inactive) in [2]; -1.66 (inactive) in [3]; 0.687 (inactive) in assay [5]; 2.08 (inactive) in assay [6]; -0.0955 (inactive) in assay [7]. Further, the z-score in assay [8] was -0.933 (inactive); in [9] it was -1.81. Besides, the composite z-score was 1.06 (inactive) in assay [4] and -0.202 in assay [10].

For `CCCC[C@@H]1C[C@H]1[C@@H](NC(=O)c1ccccc1)c1ccc(-c2ccccc2)cc1`, the z-score was -2.26 in [1]; -0.552 (inactive) in assay [2]; -2.24 (inactive) in [3]; 0.122 (inactive) in assay [5]; 0.219 (inactive) in assay [6]; -0.499 (inactive) in assay [7]. Also, the z-score is -0.293 (inactive) in assay [8] and -3.64 in [9]. The composite z-score in assay [4] is -0.297 (inactive); in [10], 1.14.

Take `CN(C)CCCCCCNC(=O)[C@@H]1C[C@@H]2C(=O)NCC(=O)N2[C@@H]1c1cccc(OCCO)c1`: the z-score in assay [1] was -0.358; in assay [2], -0.531 (inactive); in assay [3] it was -0.578 (inactive); in assay [5] it was 0.0067 (inactive); in [6] it was 0.536 (inactive); in [7], 0.757 (inactive). Moreover, the z-score in assay [8] was 0.614 (inactive); in assay [9], -1.12. Further, the composite z-score in assay [4] is -1.08 (inactive); in [10] it was 0.0043.

In the case of `Cc1ccc(C(C)CC(O)C2C=CC3C(=O)NC(=O)C3N2Nc2ccccn2)o1` (stereo not given), the z-score was -0.668 in assay [1]; 0.258 (inactive) in assay [2]; -1.19 (inactive) in assay [3]; 1.04 (inactive) in [5]; 0.735 (inactive) in assay [6]; 0.168 (inactive) in [7]. Besides, the results for the z-score in assay [8] and in assay [9] were 0.215 (inactive) and -0.355, respectively. Also, the composite z-score was 0.936 (inactive) in assay [4] and -0.127 in assay [10].

Consider `CCCCCCC#C[Si](O[C@H](c1ccccc1)c1cn([C@H](C)c2ccccc2)nn1)(C(C)C)C(C)C`, for which the z-score in assay [1] was 1.94; in assay [2] it was 0.243 (inactive); in assay [3], 2.59 (inactive); in assay [5], -0.443 (inactive); in assay [6] it was 0.53 (inactive); in assay [7] it was -0.0375 (inactive). Besides, the z-score in assay [8] was 0.622 (inactive); in assay [9], 3.6. The composite z-score was -0.204 (inactive) in assay [4] and -0.359 in assay [10].

Regarding `COc1ccc([Si](C)(C)[C@@H]2[C@@H](CCn3cc([C@H](O)c4ccccc4)nn3)O[C@]3(C(=O)N(C)c4ccccc43)[C@H]2C)cc1`, the z-score is -1.46 in assay [1]; -0.397 (inactive) in [2]; -2.34 (inactive) in assay [3]; 0.119 (inactive) in assay [5]; 1.04 (inactive) in [6]; -0.834 (inactive) in assay [7]. Moreover, the z-score is -1.33 (inactive) in assay [8] and -1.81 in assay [9]. In addition, the composite z-score was 0.283 (inactive) in assay [4] and -0.0272 in [10].

For `CCN(CC)c1ccc(N2CC=CC34O[C@@H]5C=CCCOC(=O)C5[C@H]3C(=O)N(CCCO)[C@@H]4C2=O)cc1` (stereo not given in full), the z-score in [1] is -0.704; in assay [2], -1.25 (inactive); in assay [3], 0.61 (inactive); in assay [5] it was 0.525 (inactive); in assay [6] it was -0.294 (inactive); in [7], 1.21 (inactive). In addition, the values for the z-score in [8] and in assay [9] were 0.764 (inactive) and 0.237, respectively. The composite z-score is -0.429 (inactive) in assay [4] and -0.516 in assay [10].

Consider `COCCCNC(=O)[C@@]1(Sc2ccc(C)cc2)CC(=O)N(Cc2ccccc2)[C@@H]1c1ccc(CO)cc1`, for which the z-score was 0.802 in [1]; 0.0695 (inactive) in [2]; 0.495 (inactive) in assay [3]; 0.366 (inactive) in assay [5]; -0.194 (inactive) in assay [6]; 0.234 (inactive) in [7]. For the same molecule, the z-score in [8] is 0.127 (inactive); in assay [9] it was 1.01. Further, the composite z-score in [4] is -0.0163 (inactive); in [10] it was -0.0492.

With `COc1ccccc1CN1C(=O)c2ccccc2[C@](Cc2ccccc2I)(C(=O)NC2CC2)[C@@H]1c1ccc(CO)cc1`, the z-score in assay [1] is -0.246; in [2] it was 0.329 (inactive); in assay [3], -0.185 (inactive); in [5], 0.0714 (inactive); in assay [6] it was 1.66 (inactive); in assay [7], 0.127 (inactive). Also, the z-score in [8] is 0.877 (inactive); in [9], -0.198. For the same molecule, the composite z-score was 0.629 (inactive) in assay [4] and 0.591 in assay [10].

As to `C=C(C)[C@@H]1CC=C(C(O)C2C=CC3C(=O)N(Cc4ccccc4)C(=O)C3N2n2cnnc2)CC1` (stereo not given in full), the z-score in [1] was -0.429; in [2], 0.349 (inactive); in assay [3], -0.893 (inactive); in assay [5], 0.878 (inactive); in assay [6] it was -0.616 (inactive); in [7] it was 0.518 (inactive). Also, the z-score in [8] is -0.66 (inactive); in [9], -0.334. The composite z-score in [4] is -0.295 (inactive); in assay [10], 1.74.

With `CC(C)NC(=O)[C@@]1(c2ccc([N+](=O)[O-])cc2)CC(=O)N(C(C)C)[C@@H]1c1ccc(CO)cc1`, the z-score in assay [1] is -0.864; in assay [2], 0.347 (inactive); in assay [3], -0.972 (inactive); in assay [5], 1.13 (inactive); in assay [6] it was -1.58 (inactive); in assay [7], 0.423 (inactive). For the same molecule, the z-score in assay [8] was 1.17 (inactive); in assay [9] it was -0.792. The composite z-score is -1.53 (inactive) in assay [4] and -0.369 in assay [10].

On to `CCCCN1CC=CC23O[C@@H]4C=CCCOC(=O)C4[C@H]2C(=O)N(CCCO)[C@@H]3C1=O` (stereo not given in full), for which the z-score in assay [1] is -0.341; in assay [2] it was -1.09 (inactive); in [3], -0.404 (inactive); in assay [5], -0.565 (inactive); in assay [6], 0.0943 (inactive); in assay [7], -1.54 (inactive). The z-score is -1.34 (inactive) in [8] and -0.937 in assay [9]. For the same molecule, the values for the composite z-score in assay [4] and in [10] were -3.94 (inactive) and 0.268, respectively.

As for `COc1ccc([Si](C)(C)[C@@H]2[C@@H](CC(=O)N3Cc4ccccc4C[C@H]3CO)O[C@]3(C(=O)N(Cc4cccc(N5C(=O)COc6ccccc65)c4)c4ccccc43)[C@H]2C)cc1`, the z-score in assay [1] is 0.645; in [2], -1.17 (inactive); in assay [3], -1.84 (inactive); in assay [5] it was 1.92 (inactive); in assay [6] it was 1.39 (inactive); in assay [7] it was 1.53 (inactive). Further, the z-score was 1.53 (inactive) in [8] and -0.748 in [9]. For the same molecule, the composite z-score in assay [4] is -1.32 (inactive); in assay [10], 0.188.

Regarding `COCCCNC(=O)[C@@]1(C)c2ccccc2C(=O)N(Cc2ccccc2)[C@H]1c1ccc(CO)cc1`, the z-score in assay [1] was -0.0127; in assay [2], -0.552 (inactive); in assay [3], 0.392 (inactive); in assay [5], 0.745 (inactive); in [6], -0.755 (inactive); in assay [7], -0.157 (inactive). The z-score in assay [8] is -0.275 (inactive); in assay [9], -0.153. The composite z-score in [4] was -0.121 (inactive); in assay [10], -0.0304.
